# ChEMBL document CHEMBL2218924, “A broad activity screen in support of a chemogenomic map for kinase signalling research and drug discovery” (Biochem J, 2013)
# Experiments:
# [1] = target: Tyrosine-protein kinase SYK (Homo sapiens) (UniProt P43405); conditions: at 10 µM
# [2] = target: T1, Mitogen-activated protein kinase kinase kinase 7 (Homo sapiens) (UniProt O43318); conditions: at 1 µM
# T1 sequence (whole entry): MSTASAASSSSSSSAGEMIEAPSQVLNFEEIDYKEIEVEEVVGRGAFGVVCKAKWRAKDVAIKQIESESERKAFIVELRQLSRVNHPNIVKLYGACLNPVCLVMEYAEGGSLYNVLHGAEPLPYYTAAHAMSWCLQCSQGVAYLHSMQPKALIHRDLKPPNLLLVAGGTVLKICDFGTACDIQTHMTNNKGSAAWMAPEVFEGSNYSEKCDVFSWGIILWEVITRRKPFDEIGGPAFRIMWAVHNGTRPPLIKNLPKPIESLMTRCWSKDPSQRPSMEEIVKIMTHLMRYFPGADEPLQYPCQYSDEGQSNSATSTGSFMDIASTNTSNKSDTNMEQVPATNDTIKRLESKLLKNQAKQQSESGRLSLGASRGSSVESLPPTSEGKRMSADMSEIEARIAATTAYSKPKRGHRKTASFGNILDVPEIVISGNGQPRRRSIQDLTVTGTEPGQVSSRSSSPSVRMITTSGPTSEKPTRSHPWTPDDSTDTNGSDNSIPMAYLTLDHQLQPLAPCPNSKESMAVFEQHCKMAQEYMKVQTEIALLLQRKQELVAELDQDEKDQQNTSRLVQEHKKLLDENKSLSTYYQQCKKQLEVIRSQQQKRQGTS
# [3] = target: T1, Mitogen-activated protein kinase kinase kinase 7 (Homo sapiens); conditions: at 10 µM
# [4] = target: T2, Serine/threonine-protein kinase TAO1 (Homo sapiens) (UniProt Q7L7X3); conditions: at 1 µM
# T2 sequence (whole entry): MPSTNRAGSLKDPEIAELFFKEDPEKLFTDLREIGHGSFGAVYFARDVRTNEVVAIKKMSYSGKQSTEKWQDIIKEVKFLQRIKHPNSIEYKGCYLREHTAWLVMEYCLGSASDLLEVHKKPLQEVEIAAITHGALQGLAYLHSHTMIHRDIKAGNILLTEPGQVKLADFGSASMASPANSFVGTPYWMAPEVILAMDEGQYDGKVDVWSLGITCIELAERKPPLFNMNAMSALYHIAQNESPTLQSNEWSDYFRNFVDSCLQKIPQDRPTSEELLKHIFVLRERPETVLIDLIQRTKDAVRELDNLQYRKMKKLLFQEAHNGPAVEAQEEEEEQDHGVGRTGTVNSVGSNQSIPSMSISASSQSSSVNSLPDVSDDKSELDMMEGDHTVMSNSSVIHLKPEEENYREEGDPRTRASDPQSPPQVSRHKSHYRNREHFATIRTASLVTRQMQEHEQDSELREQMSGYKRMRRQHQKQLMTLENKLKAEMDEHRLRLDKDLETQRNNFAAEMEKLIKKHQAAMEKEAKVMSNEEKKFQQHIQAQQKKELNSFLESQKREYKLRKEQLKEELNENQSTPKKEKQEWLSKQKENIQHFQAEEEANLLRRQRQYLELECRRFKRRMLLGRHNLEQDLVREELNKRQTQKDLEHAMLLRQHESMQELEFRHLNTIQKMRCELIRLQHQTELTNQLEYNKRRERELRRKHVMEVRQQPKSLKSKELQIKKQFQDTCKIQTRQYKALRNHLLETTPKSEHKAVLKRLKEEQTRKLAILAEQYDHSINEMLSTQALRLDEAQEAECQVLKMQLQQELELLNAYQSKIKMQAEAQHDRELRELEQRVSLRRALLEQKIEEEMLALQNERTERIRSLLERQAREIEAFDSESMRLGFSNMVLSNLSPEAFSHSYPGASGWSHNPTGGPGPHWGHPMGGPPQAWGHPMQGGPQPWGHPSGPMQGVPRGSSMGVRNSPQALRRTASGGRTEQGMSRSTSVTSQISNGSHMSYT
# [5] = target: T2, Serine/threonine-protein kinase TAO1 (Homo sapiens); conditions: at 10 µM
# [6] = target: T3, Serine/threonine-protein kinase TAO2 (Homo sapiens) (UniProt Q9UL54); conditions: at 1 µM
# T3 sequence (whole entry): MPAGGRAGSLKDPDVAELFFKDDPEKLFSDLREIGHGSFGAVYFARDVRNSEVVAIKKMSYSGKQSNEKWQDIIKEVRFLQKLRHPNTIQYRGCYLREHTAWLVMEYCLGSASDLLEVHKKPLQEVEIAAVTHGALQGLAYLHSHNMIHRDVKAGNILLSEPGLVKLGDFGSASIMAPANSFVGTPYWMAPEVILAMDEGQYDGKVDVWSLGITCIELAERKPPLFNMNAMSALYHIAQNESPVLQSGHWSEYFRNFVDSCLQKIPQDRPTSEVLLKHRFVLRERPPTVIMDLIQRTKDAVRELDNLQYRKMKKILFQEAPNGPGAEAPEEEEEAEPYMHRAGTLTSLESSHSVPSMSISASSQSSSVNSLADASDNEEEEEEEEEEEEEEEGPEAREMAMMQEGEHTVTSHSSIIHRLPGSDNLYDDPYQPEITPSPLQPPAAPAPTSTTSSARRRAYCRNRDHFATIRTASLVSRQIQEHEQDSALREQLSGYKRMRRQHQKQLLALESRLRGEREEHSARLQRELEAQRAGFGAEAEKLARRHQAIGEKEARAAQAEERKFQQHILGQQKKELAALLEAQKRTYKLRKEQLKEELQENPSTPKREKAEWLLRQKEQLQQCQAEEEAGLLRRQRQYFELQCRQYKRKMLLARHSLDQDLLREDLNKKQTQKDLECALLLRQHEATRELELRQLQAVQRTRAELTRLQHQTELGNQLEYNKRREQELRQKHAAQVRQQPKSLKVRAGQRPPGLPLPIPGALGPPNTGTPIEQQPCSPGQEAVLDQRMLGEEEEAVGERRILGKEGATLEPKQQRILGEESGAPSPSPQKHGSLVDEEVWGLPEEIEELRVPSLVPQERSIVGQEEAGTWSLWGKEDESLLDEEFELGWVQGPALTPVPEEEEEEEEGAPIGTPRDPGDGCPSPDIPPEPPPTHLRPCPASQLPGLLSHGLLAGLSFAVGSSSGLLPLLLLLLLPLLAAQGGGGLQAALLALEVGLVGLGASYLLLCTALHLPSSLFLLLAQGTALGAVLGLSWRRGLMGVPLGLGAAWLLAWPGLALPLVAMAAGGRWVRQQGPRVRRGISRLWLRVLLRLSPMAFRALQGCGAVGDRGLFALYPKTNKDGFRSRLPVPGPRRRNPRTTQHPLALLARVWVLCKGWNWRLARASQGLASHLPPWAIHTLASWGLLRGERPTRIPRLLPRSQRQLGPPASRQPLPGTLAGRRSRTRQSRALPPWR
# [7] = target: T3, Serine/threonine-protein kinase TAO2 (Homo sapiens); conditions: at 10 µM
# [8] = target: T4, Serine/threonine-protein kinase TAO3 (Homo sapiens) (UniProt Q9H2K8); conditions: at 1 µM
# T4 sequence (whole entry): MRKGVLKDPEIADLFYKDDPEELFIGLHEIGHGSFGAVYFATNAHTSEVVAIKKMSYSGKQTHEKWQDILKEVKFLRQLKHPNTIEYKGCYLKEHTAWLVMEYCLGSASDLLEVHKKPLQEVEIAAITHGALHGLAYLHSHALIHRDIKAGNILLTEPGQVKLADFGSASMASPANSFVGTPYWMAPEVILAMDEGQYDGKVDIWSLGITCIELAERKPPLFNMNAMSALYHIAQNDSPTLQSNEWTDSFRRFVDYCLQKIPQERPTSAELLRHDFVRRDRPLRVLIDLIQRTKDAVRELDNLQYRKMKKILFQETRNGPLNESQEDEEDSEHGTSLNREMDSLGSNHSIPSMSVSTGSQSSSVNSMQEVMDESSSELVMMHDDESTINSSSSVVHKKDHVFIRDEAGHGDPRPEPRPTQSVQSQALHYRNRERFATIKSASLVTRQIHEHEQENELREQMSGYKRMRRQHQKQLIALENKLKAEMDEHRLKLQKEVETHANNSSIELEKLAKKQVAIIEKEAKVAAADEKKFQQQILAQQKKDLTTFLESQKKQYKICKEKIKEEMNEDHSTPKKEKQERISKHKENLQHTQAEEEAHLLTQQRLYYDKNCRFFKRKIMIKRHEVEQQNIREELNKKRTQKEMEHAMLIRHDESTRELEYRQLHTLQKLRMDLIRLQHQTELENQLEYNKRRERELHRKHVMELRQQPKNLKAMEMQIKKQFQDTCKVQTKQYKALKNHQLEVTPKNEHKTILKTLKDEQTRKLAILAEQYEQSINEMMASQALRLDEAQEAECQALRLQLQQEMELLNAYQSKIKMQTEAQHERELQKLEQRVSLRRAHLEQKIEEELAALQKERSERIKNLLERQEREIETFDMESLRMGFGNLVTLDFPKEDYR
# [9] = target: T4, Serine/threonine-protein kinase TAO3 (Homo sapiens); conditions: at 10 µM
# [10] = target: T5, Serine/threonine-protein kinase TBK1 (Homo sapiens) (UniProt Q9UHD2); conditions: at 1 µM
# T5 sequence (whole entry): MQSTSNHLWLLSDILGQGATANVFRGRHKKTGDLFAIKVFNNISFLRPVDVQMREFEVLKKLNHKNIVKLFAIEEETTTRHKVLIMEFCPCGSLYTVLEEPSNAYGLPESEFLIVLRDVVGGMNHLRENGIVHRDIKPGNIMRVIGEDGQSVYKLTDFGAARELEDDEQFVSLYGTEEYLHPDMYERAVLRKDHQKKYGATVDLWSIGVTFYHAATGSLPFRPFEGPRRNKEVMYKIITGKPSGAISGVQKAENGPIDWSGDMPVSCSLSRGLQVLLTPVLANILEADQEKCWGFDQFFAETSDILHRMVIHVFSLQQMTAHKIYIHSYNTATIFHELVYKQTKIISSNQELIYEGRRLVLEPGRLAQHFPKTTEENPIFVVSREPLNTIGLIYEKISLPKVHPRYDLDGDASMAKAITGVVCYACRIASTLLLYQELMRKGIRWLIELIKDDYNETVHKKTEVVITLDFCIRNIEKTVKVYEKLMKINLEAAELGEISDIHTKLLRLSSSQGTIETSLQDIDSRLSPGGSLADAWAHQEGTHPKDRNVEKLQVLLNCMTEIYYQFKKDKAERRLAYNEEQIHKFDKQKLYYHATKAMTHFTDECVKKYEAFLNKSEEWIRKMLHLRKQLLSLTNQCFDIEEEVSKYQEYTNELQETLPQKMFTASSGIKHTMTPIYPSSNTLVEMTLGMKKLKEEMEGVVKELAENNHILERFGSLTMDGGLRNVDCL
structure (smiles),measurement,setting,value
Nc1n[nH]c2nnc(-c3c(-c4ccccc4)nn4ccccc34)cc12,residual activity,[1],110%
same,residual activity,[2],90%
same,residual activity,[3],77%
same,residual activity,[4],87%
same,residual activity,[5],56%
same,residual activity,[6],90%
same,residual activity,[7],50%
same,residual activity,[8],87%
same,residual activity,[9],40%
same,residual activity,[10],75%
